Assay results taken from PubChem BioAssay (Tox21).
Several values for one entry are separate records, joined by “and”; a condition that tells them apart may be missing. Equal entries are not always repeated. Results filed as inconclusive are left out. Entries that show only a call come without a potency. More than one record can exist for a structure, and the calls need not agree. Activity calls are given as the source filed them. Unless noted, calls follow the shape of the dose curve; as a rule, active = well fitted curve in the direction sought with a large enough effect in the repeat runs; inconclusive = weak or mixed curves; inactive = no such curve, though single readings can be large; an effect the other way counts as inactive or inconclusive.

Tests used:
[1] = qHTS assay to identify small molecule antagonists of the estrogen related receptor (ERR) signaling pathway from Tox21 library - cell viability counter screen (AID 1224834); conditions: ERR reporter cells viability, CellTiter-Fluor, 17.5 h; series mostly up to 92.4 µM; also: nearly all actives have a fitted effect of over 30% in size; also: potency is read from the fitted curve at half-maximal effect
How it was run: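 After 17.5 h of compound exposure at 37 C, ERR cells are incubated with CellTiter-Fluor for 30 min and fluorescence intensity serves as the viability measure.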

[2] = molecular target: Luciferin 4-monooxygenase (Photinus pyralis) (UniProt P08659); test: qHTS assay to identify small molecule inhibitors of firefly luciferase (AID 1224835); also: nearly all actives have a fitted effect of over 25% in size; also: potency is read from the fitted curve at half-maximal effect; conditions: purified P. pyralis luciferase, luminescence inhibition; series mostly up to 115 µM
Luciferin 4-monooxygenase (Photinus pyralis), sequence (P08659 whole entry, looked up): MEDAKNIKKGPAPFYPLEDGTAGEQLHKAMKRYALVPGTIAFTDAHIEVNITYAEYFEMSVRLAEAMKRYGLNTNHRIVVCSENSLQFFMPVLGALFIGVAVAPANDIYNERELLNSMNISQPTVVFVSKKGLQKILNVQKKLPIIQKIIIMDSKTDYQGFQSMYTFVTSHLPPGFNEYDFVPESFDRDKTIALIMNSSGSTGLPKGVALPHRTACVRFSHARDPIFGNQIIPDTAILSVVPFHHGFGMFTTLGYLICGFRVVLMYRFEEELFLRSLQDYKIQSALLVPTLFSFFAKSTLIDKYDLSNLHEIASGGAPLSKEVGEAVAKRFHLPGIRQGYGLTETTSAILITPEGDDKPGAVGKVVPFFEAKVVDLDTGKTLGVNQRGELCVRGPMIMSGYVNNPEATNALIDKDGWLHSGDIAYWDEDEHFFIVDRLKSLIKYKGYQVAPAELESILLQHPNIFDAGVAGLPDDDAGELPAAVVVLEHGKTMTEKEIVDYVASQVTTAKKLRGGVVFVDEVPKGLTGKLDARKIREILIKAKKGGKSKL
How it was run: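 Biochemical qHTS: compounds run as interplate titrations against purified firefly enzyme, with D-luciferin and ATP each at its KM concentration. Light output recorded by CCD imaging.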

[3] = qHTS assay to identify small molecule agonists of the constitutive androstane receptor (CAR) signaling pathway - cell viability counter screen (AID 1224836); conditions: HepG2-CYP2B6-hCAR viability, CellTiter-Fluor, 23 h, PK11195 added to every well; series mostly up to 92.4 µM; also: nearly all actives have a fitted effect of over 45% in size; also: potency is read from the fitted curve at half-maximal effect
How it was run: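 Cells were seeded and incubated 4 hrs. Compounds were added across 15 concentrations together with PK11195 at 0.75 uM final. Plates were incubated 23 hrs at 37 C. CellTiter-Fluor was added and fluorescence measured.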

[4] = qHTS assay to identify small molecule antagonists of the estrogen related receptor signaling pathway with the pleiotropic PPARgamma coactivator (PGC) from Tox21 10K library - cell viability counter screen (AID 1224840; active = well fitted cell-killing curve with a large enough effect in the repeat runs, not every such curve was filed as active; also: nearly all actives have a fitted effect of over 40% in size; also: potency is read from the fitted curve at half-maximal effect); conditions: PGC/ERR reporter cells viability, CellTiter-Fluor, 17.5 h; series mostly up to 92.4 µM
How it was run: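 Following seeding of 2,000 PGC/ERR cells/well and 6 hours' incubation, test compounds were delivered in DMSO. The plates then sat 17.5 hours at 37 C before a fluorogenic live-cell protease reagent (CellTiter-Fluor) was read after 30 min.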

[5] = qHTS assay to identify small molecule agonists of the estrogen related receptor signaling pathway with the pleiotropic PPARgamma coactivator (PGC) from Tox21 10K library (AID 1224842); conditions: PGC/ERR reporter cell line, luciferase ONE-Glo, 18 h; series mostly up to 92.4 µM; also: nearly all actives have a fitted effect of over 15% in size
How it was run: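 PGC/ERR reporter cell line, 2,000 cells per well, incubated 6 h at 37 C before 23 nL compound in DMSO was added. After 18 h at 37 C, One-Glo luminescence read following 30 min at room temperature.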

[6] = molecular target: Thyrotropin receptor (Homo sapiens) (UniProt P16473); test: qHTS assay to identify small molecule agonists of the thyroid stimulating hormone receptor (TSHR) signaling pathway (AID 1224843; calls by dose curve; also: nearly all actives have a fitted effect of over 45% in size; also: potency is read from the fitted curve at half-maximal effect); conditions: TSHR-HEK293 cells, cAMP HTRF, agonist mode, 30 min; series mostly up to 92.4 µM
Thyrotropin receptor (Homo sapiens), sequence (P16473 whole entry, looked up): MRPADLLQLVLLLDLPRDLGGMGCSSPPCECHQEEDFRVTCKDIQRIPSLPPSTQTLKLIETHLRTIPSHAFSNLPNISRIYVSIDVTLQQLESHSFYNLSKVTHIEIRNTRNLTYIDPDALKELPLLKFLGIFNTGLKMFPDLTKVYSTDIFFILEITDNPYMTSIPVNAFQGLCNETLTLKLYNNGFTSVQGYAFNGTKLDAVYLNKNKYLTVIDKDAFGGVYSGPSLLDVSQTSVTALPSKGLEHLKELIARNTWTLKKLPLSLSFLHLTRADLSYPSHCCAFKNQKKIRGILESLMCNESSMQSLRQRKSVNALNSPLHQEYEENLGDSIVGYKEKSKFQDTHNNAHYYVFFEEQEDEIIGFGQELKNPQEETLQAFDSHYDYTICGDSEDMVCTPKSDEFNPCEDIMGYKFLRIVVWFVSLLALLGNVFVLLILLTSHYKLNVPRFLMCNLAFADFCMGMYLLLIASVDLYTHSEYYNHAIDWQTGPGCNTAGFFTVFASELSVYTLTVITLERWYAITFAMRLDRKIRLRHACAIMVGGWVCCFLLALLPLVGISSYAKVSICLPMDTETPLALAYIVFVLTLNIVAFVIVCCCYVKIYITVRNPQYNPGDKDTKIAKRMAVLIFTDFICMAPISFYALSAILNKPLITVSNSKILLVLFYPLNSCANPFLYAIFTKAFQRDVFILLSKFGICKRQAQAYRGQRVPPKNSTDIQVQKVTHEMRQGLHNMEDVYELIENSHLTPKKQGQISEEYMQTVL
How it was run: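 TSHR-HEK293 cells in agonist mode, 30 min room-temperature step, then cAMP measured by competitive HTRF (cAMP-d2 with anti-cAMP cryptate) after 1 h at room temperature. Tested at 15 concentrations in triplicate.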

[7] = molecular target: Nuclear receptor subfamily 1 group I member 3 (Homo sapiens) (UniProt Q14994); test: qHTS assay to identify small molecule agonists of the constitutive androstane receptor (CAR) signaling pathway (AID 1224839); conditions: HepG2 hCAR CYP2B6-luciferase, agonist mode, 24 h; series mostly up to 92.4 µM; also: nearly all actives have a fitted effect of over 15% in size; also: potency is read from the fitted curve at half-maximal effect
Nuclear receptor subfamily 1 group I member 3 (Homo sapiens), sequence (Q14994 whole entry, looked up): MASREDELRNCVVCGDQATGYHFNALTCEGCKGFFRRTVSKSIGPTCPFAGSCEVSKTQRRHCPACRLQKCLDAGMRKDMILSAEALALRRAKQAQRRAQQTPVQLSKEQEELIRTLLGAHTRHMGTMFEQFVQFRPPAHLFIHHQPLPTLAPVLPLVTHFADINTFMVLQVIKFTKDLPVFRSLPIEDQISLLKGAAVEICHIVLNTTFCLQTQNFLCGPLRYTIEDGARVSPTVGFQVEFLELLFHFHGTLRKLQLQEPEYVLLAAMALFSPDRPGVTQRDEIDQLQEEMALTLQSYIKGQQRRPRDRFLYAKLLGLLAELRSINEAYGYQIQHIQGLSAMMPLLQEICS
How it was run: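 Cells were plated and incubated 4 hrs, then dosed with compounds at 15 concentrations. PK11195 was added to 0.75 uM final. After 24 hrs at 37 C, luciferase luminescence was measured.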

[8] = qHTS assay to identify small molecule antagonists of the estrogen related receptor signaling pathway with the pleiotropic PPARgamma coactivator (PGC) from Tox21 10K library (AID 1224841; call rule not given here; also: actives are mostly falling curves and most rising ones were filed inactive; nearly all actives have a fitted effect of over 50% in size; also: potency is read from the fitted curve at half-maximal effect); conditions: PGC/ERR reporter cell line, ONE-Glo luciferase, 18 h; series mostly up to 92.4 µM
How it was run: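 qHTS antagonist format: PGC/ERR cells, 2k/well, compound in DMSO by pin transfer after 6 h attachment, 18 h treatment at 37 C, One-Glo luminescence read at 30 min.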

[9] = qHTS assay to identify small molecule antagonists of the constitutive androstane receptor (CAR) signaling pathway - cell viability counter screen (AID 1224837); conditions: HepG2-CYP2B6-hCAR viability, CellTiter-Fluor, 23 h, co-treated with 50 nM CITCO; series mostly up to 92.4 µM; also: nearly all actives have a fitted effect of over 45% in size; also: potency is read from the fitted curve at half-maximal effect
How it was run: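 Counter screen run in HepG2-CYP2B6-hCAR cells: 4 hr settle, compound titration (15 concentrations) with 50 nM CITCO, 23 hr at 37 C/5% CO2, CellTiter-Fluor fluorescence.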

[10] = molecular target: Nuclear receptor subfamily 1 group I member 3 (Homo sapiens) (UniProt Q14994); test: qHTS assay to identify small molecule antagonists of the constitutive androstane receptor (CAR) signaling pathway (AID 1224838); conditions: HepG2-CYP2B6-hCAR luciferase, CITCO-stimulated, 24 h; series mostly up to 92.4 µM;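 also: HepG2 cells stably expressing hCAR with CYP2B6 luciferase reporter stimulated by CITCO; nearly all actives have a fitted effect of over 40% in size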; also: potency is read from the fitted curve at half-maximal effect
How it was run: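 Cell line: HepG2 double-stable for hCAR and CYP2B6-2.2kb reporter. Agonist: CITCO, 50 nM final. Compounds: 15 concentrations, 24 h, 37 C. Detection: ONE-Glo luminescence.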

Structure (SMILES)	Potency [1]	Potency [2]	Potency [3]	Potency [4]	Potency [5]	Potency [6]	Potency [7]	Potency [8]	Potency [9]	Potency [10]
Clc1cc(C(Cl)(Cl)Cl)cnc1Cl	inactive	inactive	43.3 µM (active)	inactive	inactive	inactive	–	–	–	–
O=[N+]([O-])C(Br)(CO)CO	inactive	–	inactive	–	–	30.6 µM (active)	inactive	inactive	–	–
CCOP(=O)(OCC)SCCSCC	inactive	inactive	inactive	–	inactive	–	–	–	inactive	–
Cl/C=C\C[N+]12CN3CN(CN(C3)C1)C2	inactive	inactive	–	–	inactive	inactive	inactive	–	inactive	61.1 µM (active)
CCCCN=C=O	inactive	inactive	inactive	–	inactive	–	–	–	inactive	–
Cc1ccccc1C(=O)Nc1cccc(OC(C)C)c1	inactive	–	inactive	–	–	inactive	–	–	inactive	inactive
O=[N+]([O-])c1cc(C(F)(F)F)cc([N+](=O)[O-])c1Cl	34.5 µM (active)	inactive	inactive	–	inactive	inactive	inactive	inactive	–	inactive
CCC(COC(=O)c1cc(OC)c(OC)c(OC)c1)(c1ccccc1)N(C)C (centres undefined)	–	inactive	inactive	–	–	–	–	–	inactive	inactive
C=CCOC(C)=O	inactive	inactive	inactive	–	–	inactive	–	–	inactive	–
CCn1cc[n+](C)c1	inactive and 30.9 µM (active)	inactive	–	inactive and 55 µM (active)	–	–	–	–	–	–
CNP(=O)(OC)Oc1ccc(C(C)(C)C)cc1Cl (centres undefined)	inactive	–	inactive	–	inactive	inactive	48.6 µM (active)	inactive	inactive	inactive
[O-][Cl+]O	inactive	inactive	inactive	–	inactive	–	–	inactive	inactive	–
Cc1ccc(-c2c(Cl)nc(C#N)n2S(=O)(=O)N(C)C)cc1	54.4 µM (active)	35.6 µM (active)	–	61.1 µM (active)	–	–	inactive	–	–	–
COP(=S)(OC)Oc1ccc([N+](=O)[O-])cc1Cl	48.6 µM (active)	35.6 µM (active)	–	–	inactive	inactive	–	–	–	inactive
O=C(N[C@H](c1ccccc1)[C@@H]1CN2CCC1CC2)c1c(Cl)ccc(C(F)(F)F)c1Cl	49.3 µM (active)	inactive	98.4 µM (active)	–	inactive	–	inactive	31.1 µM (active)	–	13.9 µM (active)
CCCCCC[N+](=O)[O-]	inactive	–	inactive	inactive	–	inactive	inactive	–	inactive	inactive

Structure (SMILES)	Potency [1]	Potency [2]	Potency [3]	Potency [4]	Potency [5]	Potency [6]	Potency [7]	Potency [8]	Potency [9]	Potency [10]
CCOC(=O)[C@]1(c2ccccc2)Oc2ccccc2[C@@H]1N	inactive	inactive	–	inactive	–	–	inactive	–	–	–
O=C(OC1CCCCC1)c1ccccc1C(=O)OC1CCCCC1	–	inactive	inactive	–	–	–	–	–	inactive	inactive
C=CCN1CC[C@]23c4c5ccc(O)c4O[C@H]2C(=O)CC[C@@]3(O)[C@H]1C5	inactive	–	inactive	inactive	inactive	inactive	–	inactive	inactive	–
Nc1ccc(N=Nc2ccc(-c3ccc(N=Nc4c(S(=O)(=O)O)cc5cc(S(=O)(=O)O)c(N=Nc6ccccc6)c(O)c5c4N)cc3)cc2)c(N)c1	31.3 µM (active)	20.4 µM (active)	inactive	35.1 µM (active)	–	–	–	–	–	inactive
NCCCNCCCN	inactive	–	inactive	inactive	–	inactive	inactive	–	inactive	inactive
CCc1ccc(C(=O)NN(C(=O)c2cc(C)cc(C)c2)C(C)(C)C)cc1	8.63 µM (active)	inactive	–	inactive	inactive	–	–	–	–	inactive
O=C(Nc1ccccc1)Nc1ccnc(Cl)c1	43.3 µM (active)	15.9 µM (active)	48.6 µM (active)	–	inactive	–	–	–	–	–
CC(C)N(CCC(C(N)=O)(c1ccccc1)c1ccccn1)C(C)C (centres undefined)	inactive	–	inactive	inactive	–	–	inactive	–	inactive	inactive
c1ccc(C2CC2)c(OCC2=NCCN2)c1	inactive	inactive	–	inactive	inactive	–	–	–	inactive	–
C/C(=C\c1ccccc1)[N+](=O)[O-]	27.3 µM (active)	–	–	–	inactive	–	inactive	30.6 µM (active)	30.6 µM (active)	24.3 µM (active)
CCCC(Cn1cncn1)c1ccc(Cl)cc1Cl (centres undefined)	54.5 µM (active)	inactive	inactive	–	inactive	–	61.1 µM (active)	–	–	inactive
CCC(C)(NC(=O)c1cc(Cl)c(C)c(Cl)c1)C(=O)CCl (centres undefined)	24.5 µM (active)	inactive	61.5 µM (active)	–	inactive	–	inactive	3.88 µM (active)	–	48.9 µM (active)
Clc1cccc(SC2CCNCC2)n1	inactive	inactive	inactive	–	inactive	inactive	–	inactive	inactive	–
CCOP(=O)(OCC)O/C(=C/Cl)c1ccc(Cl)cc1Cl	–	inactive	–	–	inactive	–	27.3 µM (active)	–	–	inactive
CC1(C)CCC(Cc2ccc(Cl)cc2)C1(O)Cn1cncn1 (centres undefined)	–	inactive	inactive	–	inactive	–	inactive	38.6 µM (active)	inactive	inactive
O=C(NCc1cccnc1)Nc1ccc([N+](=O)[O-])cc1	–	inactive	inactive	–	–	inactive	–	–	inactive	inactive
